Assay results taken from PubChem BioAssay AID1445 (SRMLSC, 2008).
Among all 220,000 compounds or so, about 910 (0.41%) were called active. The sample holds actives, similar compounds and a random draw of the others, so the mix is not that of the screen. Potency and affinity values are given separately. A number with no mark means an inactive call.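 How the source made its calls: active means primary inhibition above the hit cutoff, then over 50% inhibition at one or more dose response concentrations (cut at about 23% in these data, passing the limit was not always enough); inconclusive means conflicting primary data, or primary hits not chosen for dose response; inactive means low primary inhibition, or under 50% at every dose.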

Target: Aminopeptidase N (Plasmodium falciparum (isolate 3D7)) (UniProt O96935)
Experiment: P. falciparum M1AAP inhibitors, biochemical, fluorogenic H-Leu-NHMec substrate, 1536-well (AID 1445);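 further: plate controls were DMSO full reaction for no effect and no enzyme background for full effect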
Conditions: recombinant M1AAP, H-Leu-NHMec fluorogenic kinetic assay; at 30 µM, active compounds read high unless noted

Aminopeptidase N (Plasmodium falciparum (isolate 3D7)), sequence (O96935 whole entry, looked up): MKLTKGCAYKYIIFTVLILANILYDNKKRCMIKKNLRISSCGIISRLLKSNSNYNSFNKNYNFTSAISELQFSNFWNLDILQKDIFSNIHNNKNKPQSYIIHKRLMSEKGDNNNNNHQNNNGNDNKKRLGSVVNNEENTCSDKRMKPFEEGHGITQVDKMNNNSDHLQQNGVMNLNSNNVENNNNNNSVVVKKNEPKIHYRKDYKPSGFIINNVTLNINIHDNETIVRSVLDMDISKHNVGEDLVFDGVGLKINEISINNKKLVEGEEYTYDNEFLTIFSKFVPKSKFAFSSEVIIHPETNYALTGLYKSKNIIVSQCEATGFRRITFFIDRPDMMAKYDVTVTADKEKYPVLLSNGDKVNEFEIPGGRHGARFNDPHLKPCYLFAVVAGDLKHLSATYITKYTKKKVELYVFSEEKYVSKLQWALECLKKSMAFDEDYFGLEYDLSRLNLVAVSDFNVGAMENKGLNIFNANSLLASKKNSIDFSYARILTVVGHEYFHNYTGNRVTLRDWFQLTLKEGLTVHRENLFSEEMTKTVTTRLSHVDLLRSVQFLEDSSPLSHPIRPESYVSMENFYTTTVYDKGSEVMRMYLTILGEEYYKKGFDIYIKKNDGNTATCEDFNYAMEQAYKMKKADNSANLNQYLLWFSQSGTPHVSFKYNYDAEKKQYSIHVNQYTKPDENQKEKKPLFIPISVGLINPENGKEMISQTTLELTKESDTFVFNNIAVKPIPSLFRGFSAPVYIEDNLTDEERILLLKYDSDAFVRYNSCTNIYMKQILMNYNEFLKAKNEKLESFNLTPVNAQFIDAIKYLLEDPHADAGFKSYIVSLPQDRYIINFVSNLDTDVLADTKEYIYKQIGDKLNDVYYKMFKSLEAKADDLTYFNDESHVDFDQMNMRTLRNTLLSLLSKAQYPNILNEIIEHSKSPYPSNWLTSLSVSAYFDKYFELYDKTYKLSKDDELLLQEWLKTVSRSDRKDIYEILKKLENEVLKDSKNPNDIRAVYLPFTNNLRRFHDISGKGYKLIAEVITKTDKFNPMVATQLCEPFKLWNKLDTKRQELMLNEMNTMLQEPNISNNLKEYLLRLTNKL

| Compound | inhibition |
| --- | --- |
| COC(=O)c1ccc(COc2ncnc3c(Cl)cc(Cl)cc23)o1 | 1.47% |
| O=C(COc1ccccc1)Nc1ccc([N+](=O)[O-])cc1 | 3.2% |
| Cc1cccc(NC(=O)C(NS(=O)(=O)c2ccc3c(c2)CCC(=O)N3)c2ccccc2)n1 (centres undefined) | 2.64% |
| O=C(N/N=C\c1ccc([N+](=O)[O-])o1)C1COc2ccccc2O1 (centres undefined) | 15.2% |
| CCOC(=O)C1C(=O)CC(C)(O)C(C(=O)OCC)C1c1ccc(Br)cc1 (centres undefined) | 11.1% |
| CC(C)c1ccc(-c2csc(NC(=O)c3cccs3)c2C(=O)O)cc1 | 8.46% |
| CCC(CC)NC(=O)c1cccc(Br)c1 | 4.75% |
| N#C/C(=C/c1ccc(F)cc1)S(=O)(=O)c1ccccc1 | -4.5% |
| O=C(NN1C(=O)c2ccccc2NC1c1ccccn1)c1ccc(Br)cc1 (centres undefined) | 8.07% |
| Cn1c(=O)c2c(nc(SCCN3CCOCC3)n2Cc2ccc(F)cc2)n(C)c1=O | -1.46% |
| CN(C)C(=O)CN1C(=O)C2CCCCN2C(=O)c2ccccc21 (centres undefined) | 8.25% |
| CN(CC(=O)Nc1cccc2ccccc12)C(=O)/C=C/c1cccs1 | 16.9% |
| COCCn1c(-c2ccco2)nc2nc3ccccc3nc21 | 22.9% |
| Oc1c(Cl)cc(Cl)cc1C=Nc1ccc(Br)cc1 | 12.1% |
| O=C(CSc1nc2ccsc2c(=O)n1Cc1ccccc1)NCc1ccco1 | -0.89% |
| O=C(Oc1c(Cl)cc(Cl)c2ccccc12)N1CCCC1 | 13.6% |
| Cc1ncc(CO)c(/C=N/NC(=O)c2ccc(O)cc2)c1O | 7.46% |
| Cc1c(N2C(=O)C(=O)/C(=C(/O)c3ccccc3)C2c2ccc(F)cc2)c(=O)n(-c2ccccc2)n1C (centres undefined) | 5.61% |
| Cc1ccc(-c2cc(C(=O)O)c3ccccc3n2)c(C)c1 | 3.63% |
| Cc1ccc(S(=O)(=O)N2c3ccccc3CC2C)cc1 (centres undefined) | 2.44% |
| COCCNc1nnc(SCC(=O)Nc2cc(-c3ccccc3)nn2-c2ccccc2)s1 | 8.39% |
| Cc1nc(SCC(=O)NCc2cccs2)nc(C)c1C | 1.91% |
| Cc1ccc(N2C(=S)NC3c4ccccc4OC2(C)C3C(=O)N(C)C)cc1 (centres undefined) | 2.84% |
| CC(C)C(=O)N(c1ccc2oc(=O)sc2c1)S(=O)(=O)c1cccs1 | 6.95% |

| Compound | inhibition |
| --- | --- |
| O=C(Nc1cccc(-c2cn3cccnc3n2)c1)c1ccc(Br)o1 | 2.48% |
| COc1cc(/C=N/n2cnnc2)ccc1OS(=O)(=O)c1ccccc1[N+](=O)[O-] | -1.85% |
| O=C(/C(=C/O)N=Nc1ccccc1)c1ccncc1 | 18.4% |
| COc1ccc([N+](=O)[O-])cc1/C=N/NC(=O)/C(=C\c1cccs1)NC(=O)c1ccccc1 | 4.13% |
| COc1cc(OC)cc(C(=O)NC(=S)NCc2ccco2)c1 | 5.49% |
| CCCCN1CNC(=S)N(c2ccccc2OCC)C1 | 1.13% |
| Cc1cc(C(=O)COC(=O)c2ccc(N)c([N+](=O)[O-])c2)c(C)n1-c1ccc2c(c1)OCO2 | 4.88% |
| COc1ccc(N2CCN(CC(=O)Nc3nnc(-c4ccccc4)s3)CC2)cc1 | 23.4% (active) |
| CCOc1cc(/C=N/NS(=O)(=O)c2ccccc2)ccc1OS(=O)(=O)c1ccc(C)cc1 | 14.5% |
| CC(=O)c1ccc(OCc2cc([N+](=O)[O-])cc3c2OCOC3)cc1 | 0.98% |
| O=C(O)CCCN1C(=O)/C(=C/C=C/c2ccco2)SC1=S | 7.29% |
| Cc1cc(C(C)(C)C)ccc1OCCN1CCCC1 | 8.65% |
| COc1cccc(-c2nnc(SCc3cccnc3)o2)c1 | 1.1% |
| COc1cccc(-n2c(SCC(=O)NC3CCCCC3)nc3n[nH]c(C)c3c2=N)c1 | 57.3% (active) |
| Cc1cc(C)nc(NS(=O)(=O)c2ccc(N3C(=O)c4ccccc4C3=O)cc2)n1 | 0.35% |
| CC(=O)c1ccc(NC(=O)c2ccc3nc(-c4ccco4)c(-c4ccco4)nc3c2)cc1 | 10.9% |
| Cc1nn(-c2ccc3ccccc3c2)c(=O)c2ccccc12 | 0.56% |
| O=C(Nc1ccc2oc(-c3ccc(F)cc3)nc2c1)c1ccccc1F | -4.88% |
| Cc1cc(C)c(S(=O)(=O)NCC(=O)O)cc1C | -7.15% |
| CC1CCN(CC(=O)Nc2cccc([N+](=O)[O-])c2)CC1 | -0.43% |
| CC(Sc1nnc2ccccn12)C(=O)N1CCc2ccccc2C1 (centres undefined) | 2.85% |
| O=C(NCc1ccccn1)C1CCN(S(=O)(=O)c2cc(Cl)ccc2Cl)CC1 | 3.1% |
| CC(C)CC(C(=O)NCc1ccccn1)N1C(=O)c2ccccc2C1=O (centres undefined) | 13.1% |
| CCOC(=O)Cn1c(=O)c2c(nc(N3CCOCC3)n2C)n(C)c1=O | 0.98% |

| Compound | inhibition |
| --- | --- |
| COc1ccc(-c2nnn(CC(=O)N(CC(=O)NCCC(C)C)Cc3cccs3)n2)cc1OC | 13.8% |
| CC(C)c1ccc(C(N)=S)cc1 | 4.59% |
| C=CCn1c(COc2ccccc2)nnc1SC(C)C(=O)N/N=C/c1cc(Cl)ccc1O (centres undefined) | 46.5% (active) |
| O=C(CN1c2ccccc2Sc2ccccc21)NNC(=O)Nc1ccc(Cl)c(Cl)c1 | 0.08% |
| CCCOc1ccc(C2c3c(oc4ccccc4c3=O)C(=O)N2CCCN2CCOCC2)cc1 (centres undefined) | 4.5% |
| CCOc1cc(C)c(Cl)cc1S(=O)(=O)NCC1CCCO1 (centres undefined) | 1.73% |
| COc1cc(NS(=O)(=O)c2ccc(NC(=S)NC(=O)c3ccco3)cc2)nc(OC)n1 | 16.3% |
| COCc1cc(C)nc(OCC(=O)N/N=C/c2ccc(O)cc2O)c1C#N | -7.94% |
| COc1nc(N=C(N)N)nc2ccc(C)cc12 | 20.7% |
| Cc1cccc2cc(COC(=O)c3cccc([N+](=O)[O-])c3)c(=O)[nH]c12 | 3.82% |
| CC(C)CC(C(=O)NC(=O)NCc1ccccc1)N1C(=O)c2ccccc2C1=O (centres undefined) | 7.55% |
| Cc1nn(CCS(=O)(=O)c2ccc(Cl)cc2)c(C)c1Br | 0.55% |
| CCOc1cc(/C=C/c2ccc3cccc([N+](=O)[O-])c3n2)cc(Cl)c1O | 9.51% |
| CCc1cccc(C)c1NC(=O)COC(=O)c1ccc2c(c1)S(=O)(=O)c1ccccc1C2=O | 1.58% |
| Cc1ccc(C(=O)Nc2ccc(Oc3ccc(C(=O)O)c(C(=O)O)c3)cc2)cc1C | 5.36% |
| O=C(COc1cccnc1[N+](=O)[O-])Nc1ccccc1Sc1ccccc1 | -2.34% |
| COc1ccc(-c2cn(-c3cccc(C)c3)c(=O)[nH]2)cc1OC | 0.73% |
| O=c1cc(-c2ccccc2)c2ccc(O)c(CN3CCCCC3)c2o1 | 11.4% |
| O=[N+]([O-])c1cc(Cl)ccc1-c1nc(-c2ccncc2)no1 | 3.23% |
| CC(=O)NC1CCN(CC(=O)Nc2cccc([N+](=O)[O-])c2)CC1 | 1.46% |
| Cc1cccc(C)c1OCc1nc2ccccc2c(=O)n1/N=C/c1c[nH]c2ccccc12 | 5.57% |
| O=C(c1ccc(-c2ccccc2)cc1)C1CCCN(C(=O)Cn2cncn2)C1 (centres undefined) | 8.56% |
| CCOC(=O)NCc1cc(-c2nn(C)c(=O)c3ccccc23)ccc1C | -0.16% |
| N#Cc1c(N)sc(=S)c2c1CCCCC2 | 23.8% (active) |

| Compound | inhibition |
| --- | --- |
| Cc1ccc(NC(=O)N2CCN(S(=O)(=O)c3ccccc3)CC2)cc1 | -1.89% |
| CCC(=O)Nc1ccc(-n2nnnc2SCC(=O)NNC(=O)c2ccco2)cc1 | 4.76% |
| Cc1ccc(SCC(=O)Nc2ccccc2C(=O)O)cc1 | -0.6% |
| CCOC(=O)C1=C(O)/C(=C/c2ccc(OCC(=O)O)c(OC)c2)SC1=Nc1ccc(OCC)cc1 | 13.2% |
| O=C(CSc1nc2c(sc3ccccc32)c(=O)n1CCCN1CCOCC1)NCC1CCCO1 (centres undefined) | 1.22% |
| Cc1c(C(=O)OCc2ccccc2)[nH]c2c1C(=O)CC(c1ccco1)C2 (centres undefined) | 6.2% |
| COc1ccccc1NC(=O)C1CCCN(S(=O)(=O)c2cnc[nH]2)C1 (centres undefined) | 1.4% |
| O=c1cc(-c2ccccc2Cl)oc2c(NS(=O)(=O)c3ccccc3C(F)(F)F)ccc(O)c12 | 10.4% |
| CCNC(=S)N(CCc1ccc(S(N)(=O)=O)cc1)C1CC(=O)N(c2ccccc2)C1=O (centres undefined) | 2.82% |
| CCOC(=O)C1ON2CCCCC2C1(O)C(F)(F)F (centres undefined) | 4.11% |
| CCC(C)(C)n1nnnc1C(c1ccc2ncccc2c1)N1CCCCCC1 (centres undefined) | 4.86% |
| O=C(O)c1cccc(S(=O)(=O)Nc2ccc(O)c(Sc3nc4ccccc4s3)c2)c1 | 22.2% |
| COc1ccc(OC)c(CN2CCC(C(=O)N(C)CCc3ccc(OC)c(OC)c3)CC2)c1 | 6.02% |
| COC(=O)CSC1=C(C#N)C(c2ccccc2)CC(=O)N1 (centres undefined) | 1.02% |
| CCC(=O)c1cc2c(C)cc(=O)oc2c(C)c1O | 4.77% |
| Cn1c(N)c(C(=O)COC(=O)C2=COCCO2)c(=O)n(C)c1=O | 3.8% |
| CCCc1ccc(-c2cc(NC(=O)CSc3n[nH]c(N)n3)n(-c3ccccc3)n2)cc1 | -9.14% |
| O=C(Nc1cccc(O)c1)c1cnn2cccnc12 | 13.6% |
| O=C(CCn1c(=O)oc2ccccc21)Nc1ccc2c(c1)OCCO2 | -5.19% |
| Cc1cc(C(=O)Nc2sc3c(c2C#N)CCCC3)no1 | 8.77% |
| CC(=O)CCc1c(C)nc2ccc(C(=O)O)cc2c1Cl | 11.9% |
| CC1(C)Nc2ccccc2C(=O)N1NC(=O)c1ccccc1 | 22.7% |
